The structures appear in SMILES notation. Hit rate of the full screen: of about 340,000 compounds, about 1,000 (0.29%) were called active. These entries were drawn from the full list. Measured potencies and affinities stand elsewhere. Values without a mark were called inactive. Rule as the data show it: inconclusive = inhibition above about 27% without an active follow-up result; inactive = below that.

This experiment is described as follows: NS1A inhibition, H1N1 influenza, cell based functional assay (AID 504329). Particulars: percent inhibition, at 12.5 µM, active compounds read high.
A word on the inhibition: it is the drop in the measured response relative to a control, in per cent. As for `CN1CCc2cc3c(c4c2C1CC41CCC(=NO)CC1)OCO3` (stereo not drawn), the inhibition is 4.88%. To `C=CCOC(=O)C1=C[C@H](C2CC2)[C@@H](CCCO)[C@H](OCC)O1` belongs -9.11%; to `CC(C)/C=C/C(=O)N1CCCC(N2CCN(c3ccccc3F)CC2)C1` (stereo not drawn), -4.31%. Next, `Cc1ccccc1CSc1nn2c(=O)c(C)nnc2s1`: -4.51%; `COc1ccccc1NC(=O)CSc1nnc(C)s1`: 4.51%; `COc1ccc(OC)c(NC(=O)CSc2nn3c(=O)c(C)nnc3s2)c1`: 12.7%. To `Cc1nnc2sc(SCc3ccccc3Cl)nn2c1=O` belongs -4.7%; to `O=C(/C=N/O)NCc1ccncc1`, -2.91%. `O=C(CC(NS(=O)(=O)c1ccc(Cl)cc1)c1ccco1)NCc1ccco1` (stereo not drawn): the inhibition was -0.25%. As to `Cc1ccccc1NC(=S)N(Cc1cccnc1)Cc1ccco1`, the inhibition was 17%.

Turning to `Cc1cc(C(=O)NCCCOC(C)C)c2ccccc2n1`, the inhibition is 5.34%. Consider `COc1ccc(-c2csc(NC(=O)CCCc3nc4ccccc4c(=O)[nH]3)n2)cc1OC`, for which the inhibition is 0.34%.

`N#Cc1ccc(CSc2nnc3[nH]c(=O)cc(N)n23)cc1`: the inhibition is -7.19%. Next, `O=C(COc1ncnc2ccccc12)NC1CCCCC1`: 9.63%; `COc1ccc(CC(=O)NC(C)c2nnc(SCC(=O)Nc3cc(C)ccc3OC)n2C)cc1` (stereo not drawn): -9.49%. Consider `O=c1cnnc(N/N=C/c2ccccn2)[nH]1`, for which the inhibition is 20.5%. Next, `Cc1csc(N/N=C/c2ccccn2)n1`: 7.11%; `C(=N\Nc1nc2ccccc2[nH]1)/c1ccccn1`: 17.1%; `O=C(N/N=C/c1ccccn1)c1ccc(N/N=C/c2ccccn2)cc1`: 1.09%. Next, `C(=N\Nc1nncc2ccccc12)/c1ccccc1`: -20.6%. Turning to `Cc1cccc(/C=N/Nc2nncc3ccccc23)c1`, the inhibition is 3.05%.

`C=CCn1c(SCC(=O)NCc2ccc3c(c2)OCO3)nnc1C1COc2ccccc2O1` (stereo not drawn): the inhibition is -2.53%. On to `CCC(C)[C@H](NC(=O)N1CCn2c1nc1ccccc12)C(=O)NCCc1ccccc1` (stereo partly drawn), for which the inhibition was 4.3%. To `COc1cccc(-c2ccc(NC(=O)C3CCCN(CCCn4nc(C)cc4C)C3)cc2)c1` (stereo not drawn) belongs 3.69%; to `N#Cc1c(C(F)(F)F)cc(-c2ccccc2)n(N)c1=O`, -8.39%. Next, `O=C(Nc1ccon1)c1ccc(Cl)c(S(=O)(=O)N2CCCCC2)c1`: -6.8%; `S=c1[nH]nc(C2CCCCC2)n1/N=C/c1ccccn1`: -8.07%.

For `CCc1n[nH]c(=S)n1/N=C/c1ccccn1`, the inhibition was -4.28%.

The record behind these values is PubChem BioAssay AID504329 (Southern Research Specialized Biocontainment Screening …, 2011).
